High-throughput results deposited in PubChem BioAssay by National Center for Advancing Translational Sciences (NCATS).
USP1 inh: USP1/UAF1 (human) deubiquitinase inhibition; 390,000 tested, 0.23% active; Potency, µM (highest dose often 57.1 µM), for inactives: top-dose activity change, negative = inhibition, usual class: inhibitors; recombinant USP1/UAF1, Ub-Rhodamine cleavage fluorescence; also: potency is read from the fitted curve at half-maximal effect; nearly all actives have a fitted effect of over 60% in size
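USP1/UAF1 complex (1 nM) preincubated 15 min at room temperature with compound, then Ub-Rho substrate (150 nM final) added. Kinetic fluorescence at 480/540 nm over 6 reads at 60 s intervals; 50 mM HEPES pH 7.8, 0.5 mM EDTA, 0.1 mg/ml BSA, 1 mM TCEP, 0.01% Tween-20.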
rTrxR1 inhibitor: rat TrxR1 inhibition; O89049; recombinant rTrxR1, NADPH fluorescence consumption, selenite substrate; Potency, µM (series often up to 114 µM), for inactives: at the highest dose activity change, negative = inhibition, most hits filed as inhibitors; 390,000 tested, 1% active; AID 588453; also: potency is read from the fitted curve at half-maximal effect; nearly all actives have a fitted effect of over 65% in size
Target sequence (O89049 whole entry, looked up): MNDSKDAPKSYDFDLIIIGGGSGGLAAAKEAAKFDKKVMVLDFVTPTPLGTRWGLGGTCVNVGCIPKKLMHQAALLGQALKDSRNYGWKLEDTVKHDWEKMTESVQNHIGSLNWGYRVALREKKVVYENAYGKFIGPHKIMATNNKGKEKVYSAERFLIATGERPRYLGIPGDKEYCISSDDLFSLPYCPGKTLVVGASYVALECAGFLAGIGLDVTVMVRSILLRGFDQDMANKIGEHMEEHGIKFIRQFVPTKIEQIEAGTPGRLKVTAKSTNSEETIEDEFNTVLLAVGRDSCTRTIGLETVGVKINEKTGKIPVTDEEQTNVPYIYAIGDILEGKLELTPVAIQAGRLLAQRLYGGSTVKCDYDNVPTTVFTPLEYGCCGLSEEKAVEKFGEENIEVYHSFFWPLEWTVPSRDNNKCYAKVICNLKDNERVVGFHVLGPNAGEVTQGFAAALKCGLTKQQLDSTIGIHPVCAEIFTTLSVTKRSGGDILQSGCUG
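Rat TrxR1 (90 nM in the dispensed reagent) was pre-reduced with 400 uM NADPH for 5 min at room temperature, then incubated with compound for 15 min. After 400 uM selenite was added, NADPH fluorescence (Ex 340/Em 450 nm) was followed for 8 min.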
Coupling enz: coupling enzyme interference in Giardia aldolase counter-screen; coupling enzyme system counterscreen, AmpLite Red fluorescence; activity change, negative = inhibition, % at 58.2 µM, hits read low; 290,000 tested, 0.67% active; in the data active = activity change below about -30%
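Counterscreen of the coupled detection system alone, without aldolase: glyceraldehyde-3-phosphate coupling enzymes plus AmpLite Red readout. Compounds at 57.5 uM final, 10 min RT preincubation, 20 min RT reaction, fluorescence 525/598 nm.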
TrxR1 substrate: rat thioredoxin reductase 1 substrate activity | O89049 | 390,000 tested, 0.01% active | purified TrxR1 substrate turnover, NADPH consumption readout | Potency, µM (doses to about 114 µM), inactives show top-dose activity change, negative = substrate turnover; also: potency is read from the fitted curve at half-maximal effect; nearly all actives have a fitted effect of over 50% in size
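Rat TrxR1, dispensed at 90 nM, was prereduced with 400 uM NADPH (final) for 5 min at ~22 deg C, then incubated with compound 15 min before 400 uM selenite. A first-read NADPH fluorescence drop versus no-compound background flagged substrates.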
GALK inh: inhibitors of human galactokinase | P51570 | Purified GALK, Kinase-Glo residual ATP luminescence | Potency, µM (doses to about 57.5 µM), for inactives: at the highest dose activity change, negative = inhibition, most hits filed as inhibitors | 270,000 tested, 0.007% active | AID 1868; also: potency is read from the fitted curve at half-maximal effect
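Luminescence from leftover ATP (Ultra-Glo luciferase/luciferin) served as read-out after a 1 h room-temperature reaction of 5 nM GALK with 35 uM ATP and 100 uM galactose.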
* = called active by the depositor; ? = inconclusive; nt = no result given; [ ] = remark or other dose. Compounds with a hit are over-represented: about 1.5% of the library has one in this group of screens. Unless noted, calls follow the shape of the dose curve; as a rule, active = well fitted curve in the direction sought with a large enough effect; inconclusive = small, poorly fitted or top-dose-only effect, or another doubt; inactive = no such curve, though single readings can be large; an effect the other way counts as inactive or inconclusive. % is scaled to controls: 0 for no effect and ±100 for the full control effect.

SMILES	USP1 inh	rTrxR1 inhibitor	Coupling enz	TrxR1 substrate	GALK inh
Nc1ccc(C(=O)OCC(=O)NC2CC2)cc1[N+](=O)[O-]	-19.6%	17.3%	-1.2	-0.3%	0.5%
COC(=O)Cc1nnc(SCC(=O)Nc2ccccc2)c2ccccc12	-16.0%	50.1µM*	nt	-5.8%	6.4%
COc1ccc(-c2nc(N3CCN(S(=O)(=O)c4ccc(F)cc4)CC3)c3ccccc3n2)cc1	nt	17.5%	nt	-3.6%[0.457 µM]	nt
CCCN1CNc2c(c(=O)[nH]c(=S)n2CCc2ccc(C)c(C)c2)C1	nt	-6.7%	nt	1.7%	nt
CC(=O)c1ccc2c(c1)C1C=CCC1C(c1ccncc1)N2 (stereo not given)	?	?	-31.9*	-9.5%	-0.2%
CCOC(=O)Cc1csc(NC(=O)/C=C/c2ccco2)n1	-10.0%	79.4µM*	-2.7	-3.4%	-0.3%
O=[N+]([O-])c1ccc(S(=O)(=O)c2ccccc2)nc1	?	?	-13.2	13.2%[57.1 µM]	-2.5%
CC1(C)CC(=O)c2cc(C(=O)Nc3cccc4ccccc34)c(=O)[nH]c2C1	nt	11.0%	nt	2.4%	nt
CCCCCCCCCCCCCCCC[n+]1ccc(C)cc1	nt	-28.8%	nt	-9.9%	nt
O/N=C(/CBr)c1ccc2ccccc2c1	nt	25.1µM*	nt	11.1%[0.0914 µM]	nt
Cc1ccc[n+](/C(C(=S)NCc2ccco2)=C(/[O-])c2ccccc2Cl)c1	7.5%	?	-32.4*	-11.4%	-0.1%
O=C(Cc1coc2ccc3ccccc3c12)N1CCCC1	-19.6%	-2.4%	-37.2*	-1.4%	1.1%
CCC(C)Nc1ccc(NC(C)CC)cc1 (stereo not given)	?	20µM*	nt	?	nt
COc1cc(/C=C(/C(=O)c2cccs2)c2nc3ccccc3[nH]2)cc(OC)c1O	?	56.2µM*	-4.9	-16.1%	-5.2%
O=c1c(O)c(-c2ccccc2O)oc2cc(O)cc(O)c12	nt	nt	0.1	nt	nt
O=C1NCCCC2c3c(cc(Br)c(O)c3Br)OC12N1CCOCC1 (stereo not given)	-12.3%	15.8µM*	2.5	-5.9%	3.0%
O=C(O)c1ccccc1NS(=O)(=O)c1ccc(NNC(=S)Nc2ccc(OC(F)F)cc2)c([N+](=O)[O-])c1	?	50.1µM*	14.4	-16.7%	0.4%
O=Cc1ccnc2ccccc12	nt	5.5%	nt	-4.0%	nt
CCOC(=O)CN1C(=O)C(O)(c2c(C)[nH]c3ccccc23)c2ccccc21 (stereo not given)	-12.3%	-1.8%	-30.2*	-1.0%	-6.7%
O=C1c2cccc3c(O)ccc(c23)C(=O)N1Cc1ccco1	28.2µM*	?	-9.2	-9.6%	6.3%
Cc1csc(NCC(=O)c2c(C)[nH]c3ccccc23)n1	nt	14.4%	nt	0.1%	nt
CC(=O)N1CN(Cc2ccccn2)Cc2c1sc1c2CCCC1	-17.3%	50.1µM*	-6.9	-2.5%	-1.7%
Cc1cccc(CS(=O)(=O)c2ncc(Cl)c(C(=O)Nc3nc4ccc(F)cc4s3)n2)c1	-11.3%	3.16µM*	nt	5.4%	nt
COc1ccc(C2=CC3=C(Br)C(=O)C(C)(OC(=O)c4ccco4)C(=O)C3=CO2)cc1 (stereo not given)	25.1µM*	50.1µM*	0.2	-2.3%	4.2%
O=C1Nc2cc(S(=O)(=O)N3CCCC3)ccc2N2CCCC12 (stereo not given)	-25.4%	50.1µM*	-4.6	-3.0%	-2.6%
SMILES	USP1 inh	rTrxR1 inhibitor	Coupling enz	TrxR1 substrate	GALK inh
FC(F)(F)c1nc(=S)c2ccccc2[nH]1	-23.5%	4.47µM*	-4.9	-1.6%	-0.3%
Cc1noc(C)c1-c1nc(NCc2ccccc2)c2ccccc2n1	nt	nt	-2.3	nt	nt
COc1cc(CCC(=O)Nc2ccc(S(=O)(=O)N3CCOCC3)cc2)cc(OC)c1OC	-7.5%	11.8%	nt	6.3%	nt
CC[C@@]1(O)C(=O)OCc2c1cc1n(c2=O)Cc2cc3c(CN(C)C)c(O)ccc3nc2-1	25.1µM*	-19.8%	-4.3	-0.6%	nt
O=C(C1=C(O)C(=O)N(CCN2CCOCC2)C1c1ccc(F)cc1)c1cccs1 (stereo not given)	-24.3%	-8.6%	2.4	-8.5%	5.9%
COc1cccc(NC(=O)c2sc3nc(C)c(C(=O)Nc4ccc(C)cc4C)c(-c4ccco4)c3c2N)c1	35.5µM*	9.6%	nt	-4.6%	nt
CC(=O)OC[C@@H]1O[C@H](CCO/N=C(\C)CCN2CCc3nc(-c4ccccc4)c(-c4ccccc4)cc3C2)C=C[C@@H]1OC(C)=O	nt	nt	0.9	nt	nt
O=C(CCCCl)Nc1c2c(nn1-c1ccccc1)CSC2	-21.4%	26.6%	-0.1	4.6%	-1.2%
CCOc1cccc(C2C=C(c3ccc4c(c3)OCO4)NC(c3cccc(Br)c3)N2)c1O (stereo not given)	nt	-0.2%	nt	5.8%[0.0914 µM]	nt
Cc1ccc(C(=O)c2c(C)oc3c2C(=O)C(=O)c2ccccc2-3)cc1	14.1µM*	22.2%[57.1 µM]	-79.3*	?	0.0%
COc1ccccc1C(=O)NC(=S)N1CCCc2ccccc21	-19.4%	-8.2%	-38.6*	3.4%	0.0%
COC(C/C=C\C(=O)[C@H](C)OCc1ccccc1)OC	-24.1%	44.7µM*	nt	-2.7%	nt
COc1ccc(C(=O)c2ccc(OC)c(Br)c2)cc1Br	-14.3%	39.8µM*	-1.1	0.6%	nt
O=C(C1=C(O)C(=O)N(CCN2CCOCC2)C1c1cccc(F)c1)c1cc2ccccc2o1 (stereo not given)	-16.3%	?	nt	-12.2%	5.5%
COc1cc2c(NC3CCN(C(C)C)CC3)nc(N3CCCN(C)CC3)nc2cc1OCCCN(C)C	nt	?	nt	72.3%	nt
Cc1ccc2c(/C=C/c3ccc(N(C)C)cc3)ccnc2c1	nt	-7.1%	nt	-11.4%	nt
Cc1ccc(F)c(NC(=O)/C(C#N)=C(\O)c2ccc(C(C)(C)C)cc2)c1	22.4µM*	4.2%	14.4	-8.4%	?
CCCc1cc(=O)oc2cc(OC(=O)CN3C(=O)NC4(CCCC4)C3=O)ccc12	-1.8%	79.4µM*	nt	396.4%	nt
O=C(CCNc1cccc(F)c1)c1cccc([N+](=O)[O-])c1	-16.2%	6.31µM*	-2.7	-3.0%[57.1 µM]	-1.2%
COc1ccc(CC(=O)N/N=C(\C)CC(=O)Nc2ccc(N(C)C)cc2)cc1	-10.1%	-7.4%	-0.5	-7.1%	0.1%
